Experimental data reported in PubChem BioAssay (NCATS).
Records with an inconclusive call do not appear. Active and inactive are the calls of the source. Calls come from the whole dose curve; as a rule, active = well fitted inhibition curve with a large enough effect; inconclusive = small, poorly fitted or top-dose-only effect; inactive = flat fitted curve, though single readings scatter.

Assays:
Assay in all cases: qHTS profiling for inhibitors of Plasmodium falciparum proliferation (AID 504749); note: nearly all actives have a fitted effect of over 60% in size
Conditions in all cases: P. falciparum in erythrocytes, SYBR Green DNA, 72 h; series mostly up to 28.7 µM
CP211 = system: CP211
How it was run: (§1)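 Three-day growth assay of blood-stage parasites in erythrocytes (0.3% parasitemia, 2.5% hematocrit) at 37 C, 5% CO2, quantified by SYBR Green DNA staining after overnight detergent lysis.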

CP215 = system: CP215
How it was run: as §1

CP217 = system: CP217
How it was run: as §1

CP237 = system: CP237
How it was run: as §1

CP238 = system: CP238
How it was run: as §1

CP247 = system: CP247
How it was run: as §1

CP250 = system: CP250
How it was run: as §1

CP252 = system: CP252
How it was run: as §1

CP256 = system: CP256
How it was run: as §1

CP203 = system: CP203
How it was run: as §1

Measured: Potency
Potency is the fitted concentration of half-maximal effect.

O=C(c1ccc(F)cc1)C1CCN(CCn2c(=S)[nH]c3ccccc3c2=O)CC1
active: CP211 6.01 µM | CP215 5.36 µM | CP217 5.01 µM | CP237 5.01 µM | CP238 7.94 µM | CP247 4.47 µM | CP250 10 µM | CP252 6.31 µM | CP256 8.91 µM

CCOC(=O)c1c(N)sc2c1CCN(Cc1ccccc1)C2
active: CP211 6.75 µM | CP215 8.49 µM | CP217 5.62 µM | CP237 7.94 µM | CP238 5.62 µM | CP247 3.98 µM | CP250 5.01 µM | CP252 7.94 µM | CP256 5.01 µM

CCN(CC)CCNC(=O)c1cc(Br)c(N)cc1OC
not listed: CP203
inactive: all other assays above

CCOCCn1c(N2CCCN(C)CC2)nc2ccccc21
active: CP237 11.2 µM
not listed: CP203
inactive: all other assays above

CCC1Nc2cc(Cl)c(S(N)(=O)=O)cc2S(=O)(=O)N1 (stereo not given)
not listed: CP203
inactive: all other assays above

CNCCCCOc1ccccc1Cc1ccccc1
active: CP203 4.26 µM | CP238 8.91 µM

CN1CCN(C2=Nc3cc(F)ccc3Cc3ccccc32)CC1
active: CP237 7.08 µM
not listed: CP247 | CP256 | CP203
inactive: all other assays above

CN(Cc1ccc(C(C)(C)C)cc1)Cc1cccc2ccccc12
not listed: CP203
inactive: all other assays above

NCCNC(=O)c1ccc(Cl)cn1
not listed: CP203
inactive: all other assays above

OC1C(O)C(O)C(O)C(O)C1O (stereo not given)
not listed: CP203
inactive: all other assays above

CCCCCCCCNC(C)C(O)c1ccc(SC(C)C)cc1 (stereo not given)
active: CP211 3.38 µM | CP215 1.69 µM | CP217 0.708 µM | CP237 0.794 µM | CP238 0.794 µM | CP247 0.891 µM | CP250 0.891 µM | CP252 0.794 µM | CP256 1 µM

COP(=O)(OC)OC(c1ccc(Cl)cc1)P(=O)(OC)OC (stereo not given)
not listed: CP203
inactive: all other assays above

CC(C)Cn1cnc2c1c(=O)n(C)c(=O)n2C
not listed: CP203
inactive: all other assays above

CC(=O)NO
not listed: CP203
inactive: all other assays above

CCCCCCCCCCCCCCCC(=O)O
not listed: CP203
inactive: all other assays above

CN1CCN(c2c(F)cc3c(=O)c(C(=O)O)cn4c3c2SCC4)CC1
inactive: CP203 | CP238 | CP247 | CP250

Nc1ccc(S(=O)(=O)NCc2ccccc2)cc1
not listed: CP203
inactive: all other assays above

O=S(=O)(O)c1ccc(O)cc1
not listed: CP203
inactive: all other assays above

C#C[C@]1(OC(C)=O)CC[C@H]2[C@@H]3CCC4=C/C(=N/O)CC[C@@H]4[C@H]3CC[C@@]21CC
not listed: CP203
inactive: all other assays above

NCc1ccccc1Sc1ccccc1CO
active: CP237 8.91 µM
not listed: CP256 | CP203
inactive: all other assays above

CCCCN=C(N)N=C(N)N
not listed: CP203
inactive: all other assays above

Nc1ccc(C(=O)NCC(=O)O)cc1
not listed: CP203
inactive: all other assays above

O=C(O)c1ccc(S(=O)(=O)N(Cl)Cl)cc1
not listed: CP203
inactive: all other assays above

O[C@@H](c1cc(C(F)(F)F)nc2c(C(F)(F)F)cccc12)[C@H]1CCCCN1
active: CP211 0.213 µM | CP215 0.0953 µM | CP217 0.0398 µM | CP237 0.0251 µM | CP238 0.0447 µM | CP247 0.0708 µM | CP250 0.0631 µM | CP252 0.0316 µM | CP256 0.0631 µM

O=C(Oc1cccc2cccnc12)c1ccccc1
not listed: CP203
inactive: all other assays above

CCC(C(=O)OCCOCCN(CC)CC)c1ccccc1 (stereo not given)
active: CP237 11.2 µM
not listed: CP203
inactive: all other assays above

CC1(COc2ccc(CC3SC(=O)NC3=O)cc2)CCCCC1 (stereo not given)
not listed: CP247 | CP203
inactive: all other assays above

C#C[C@]1(O)CC[C@H]2[C@@H]3CCc4cc(OC)ccc4[C@H]3CC[C@@]21C
not listed: CP203
inactive: all other assays above

FC1(F)C(F)(F)C(F)(F)C2(F)C(F)(F)C(F)(F)C(F)(F)C(F)(F)C2(F)C1(F)F (stereo not given)
not listed: CP203
inactive: all other assays above

Cc1ccc(-c2ncc(Cl)cc2-c2ccc(S(C)(=O)=O)cc2)cn1
inactive: CP211

CCN(CC)CCNC(=O)COc1ccc(OC)cc1
not listed: CP203
inactive: all other assays above

O=C(Nc1cccc(C2=NCCN2)c1)Nc1cccc(C2=NCCN2)c1
active: CP211 13.5 µM | CP215 12 µM | CP217 3.55 µM | CP237 6.31 µM | CP238 6.31 µM | CP247 2.82 µM | CP250 3.55 µM | CP252 3.16 µM | CP256 0.708 µM

O=C(O)C(Cc1cc(I)c(O)c(I)c1)c1ccccc1 (stereo not given)
not listed: CP203
inactive: all other assays above

NS(=O)(=O)c1cc(C(=O)O)cc(N2CCCC2)c1Oc1ccccc1
not listed: CP203
inactive: all other assays above

COc1cc(N)c(Cl)cc1C(=O)NC1CCN(Cc2ccccc2)CC1
not listed: CP203
inactive: all other assays above

CCOc1ccccc1OCCN[C@H](C)Cc1ccc(OC)c(S(N)(=O)=O)c1
not listed: CP203
inactive: all other assays above

O=C(NC1CCN(CCc2c[nH]c3ccccc23)CC1)c1ccccc1
not listed: CP203
inactive: all other assays above

Oc1ccccc1C=NCc1ccccc1
not listed: CP203
inactive: all other assays above

CC(=O)O[C@H]1C[C@@H]2CC[C@@H]3[C@H](CC[C@@]4(C)[C@H]3C[C@H]([N+]3(C)CCCCC3)[C@@H]4OC(C)=O)[C@@]2(C)C[C@@H]1N1CCCCC1
inactive: CP247

Nc1ccc(S(=O)(=O)Nc2cnc3ccccc3n2)cc1
not listed: CP215 | CP203
inactive: all other assays above

Cc1cc2c(OCC(CNC(C)(C)C)OC(=O)c3ccccc3)cccc2[nH]1 (stereo not given)
active: CP237 11.2 µM
not listed: CP215 | CP247 | CP203
inactive: all other assays above

CN1CCN(C2=Nc3ccccc3Sc3ccc(Cl)cc32)CC1
inactive: CP211 | CP238 | CP247 | CP250 | CP252 | CP256

CC(C)(C)NC[C@H](O)COc1cccc2c1CCCC2=O
not listed: CP215 | CP203
inactive: all other assays above

O=C(O)C1(C(=O)O)CCC1.[NH2-].[NH2-].[Pt+2]
not listed: CP237 | CP203
inactive: all other assays above

Oc1ccc(Cl)cc1Cc1cc(Cl)ccc1O
inactive: CP211 | CP238 | CP250
active: CP247 11.2 µM | CP252 12.6 µM

CN(C)CCN1C(=O)c2ccccc2N(C)c2ccccc21
active: CP237 3.98 µM
inactive: CP215 | CP250

O=S(c1cc(Cl)cc(Cl)c1O)c1cc(Cl)cc(Cl)c1O
active: CP237 7.08 µM | CP250 28.2 µM

CO[C@]12C[C@@H](COC(=O)c3cncc(Br)c3)CN(C)[C@@H]1Cc1cn(C)c3cccc2c13
inactive: CP211 | CP217 | CP250 | CP252 | CP256

CN(C)CCOC(c1ccc(Cl)cc1)c1ccccn1 (stereo not given)
inactive: CP211 | CP215 | CP250

O=C(O)CCc1nc2ccccc2[nH]1
inactive: CP238 | CP247 | CP256

CN1CCc2cccc3c2[C@H]1Cc1ccc(O)c(O)c1-3
active: CP237 6.31 µM | CP250 8.91 µM

CCCCCN=C(N)N/N=C/c1c[nH]c2ccc(OC)cc12
active: CP237 5.01 µM

CN(C)CCC[C@@]1(c2ccc(F)cc2)OCc2cc(C#N)ccc21
not listed: CP215 | CP256 | CP203
inactive: all other assays above

CN(CCCN1c2ccccc2CCc2ccccc21)CC(=O)c1ccc(Cl)cc1
active: CP217 11.2 µM | CP237 12.6 µM

CC(C)(C)NC[C@H](O)COc1nsnc1N1CCOCC1
active: CP237 5.01 µM

COc1ccccc1N1CCN(CCCCNC(=O)c2ccc(-c3ccc(C(C)=O)cc3)cc2)CC1
not listed: CP237 | CP203
inactive: all other assays above

CCN(CC)CCOC(=O)C1(c2ccccc2)CCCC1
active: CP237 2.82 µM
inactive: CP217 | CP238 | CP250 | CP252 | CP256

COc1ccc(C(Cl)=C(c2ccc(OC)cc2)c2ccc(OC)cc2)cc1
active: CP217 11.2 µM | CP238 10 µM | CP250 10 µM
inactive: CP211 | CP215

CN1CCN(CCC(=O)N2c3ccccc3Sc3ccc(C(F)(F)F)cc32)CC1
inactive: CP215 | CP217 | CP250 | CP256

CN1CCC(OC(c2ccccc2)c2ccccc2)CC1
inactive: CP250

NC1CCN(c2nc3c(cc2F)c(=O)c(C(=O)O)cn3-c2ccc(F)cc2F)C1 (stereo not given)
inactive: CP247 | CP250

NC(N)=NN=C(/C=C/c1ccc([N+](=O)[O-])o1)/C=C/c1ccc([N+](=O)[O-])o1
active: CP237 3.55 µM | CP247 7.08 µM | CP250 11.2 µM

CCN(CC)CCOc1ccc2c(c1)C(=O)c1cc(OCCN(CC)CC)ccc1-2
active: CP237 12.6 µM | CP256 11.2 µM

CCN(CC)CCOc1ccccc1C(=O)CCc1ccccc1
inactive: CP250

Cc1ccc2c(Br)cc(Br)c(O)c2n1
active: CP211 15.1 µM | CP215 9.53 µM | CP217 10 µM | CP247 11.2 µM

Clc1cccc(C(c2ccc3nc[nH]c3c2)n2ccnc2)c1 (stereo not given)
active: CP211 12 µM
inactive: CP238

CN1CCC[C@@H]1CCO[C@](C)(c1ccccc1)c1ccc(Cl)cc1
inactive: CP211 | CP215 | CP238 | CP256

Cc1ncc(CO)c(C=O)c1O
not listed: CP211 | CP215 | CP203
inactive: all other assays above

CN(C)C(=O)Nc1ccc(Cl)c(Cl)c1
active: CP247 4.47 µM
inactive: CP250

NCCNc1cccc2ccccc12
not listed: CP237 | CP203
inactive: all other assays above

CC1CCc2c(N3CCC(O)CC3)c(F)cc3c(=O)c(C(=O)O)cn1c23 (stereo not given)
inactive: CP211 | CP250 | CP256

O=[N+]([O-])c1cccc(S(=O)(=O)NCCNS(=O)(=O)c2cccc([N+](=O)[O-])c2)c1
not listed: CP237 | CP203
inactive: all other assays above

CC[N+](C)(CC)CCOC(=O)C(O)(c1ccccc1)C1CCCCC1 (stereo not given)
inactive: CP215 | CP217 | CP237 | CP238 | CP252 | CP256

O=C(CN1CCN(Cc2ccc3c(c2)OCO3)CC1)N1c2ccccc2Sc2ccccc21
active: CP217 11.2 µM

O=C(Nc1ccc([N+](=O)[O-])cc1)Nc1ccc([N+](=O)[O-])cc1
active: CP237 3.98 µM
not listed: CP215 | CP203
inactive: all other assays above

CC(C)(Cc1c[nH]c2ccccc12)NCC(O)COc1ccccc1C#N (stereo not given)
inactive: CP215
active: CP237 10 µM

CC(=O)NCCCCCC(=O)O
not listed: CP211 | CP250 | CP203
inactive: all other assays above

COC(=O)C(c1ccccc1Cl)N1CCc2sccc2C1 (stereo not given)
inactive: CP247
